Screening data (PubChem)
MITF act: activators of MITF-driven TRPM1 promoter activity in SK-MEL-5 cells; SK-MEL-5 TRPM1-promoter luciferase, 24 h; % of positive control, neutral wells = 0; activation, % at 12.5 µM; 300,000 tested, 0.75% active; AID 588334;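 active = mean activation of at least 80% with every replicate also reaching 80%; inconclusive = mean reaches 80% but some replicate falls short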
HSF-1 act: increases HSF-1 driven luciferase reporter signal | NIH3T3-HGL HSF-1 luciferase reporter, MG132, 8 h; 100% = twice DMSO control signal | activation, % at 9 µM | 300,000 tested, 1.7% active;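 active = mean replicate activation of at least 50% with a set share of replicates each reaching 50%; inconclusive = only one of those two conditions met; inactive = mean below 50% and too few replicates reaching it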
HSF1 inh: HSF1 inhibition; activity change, negative = inhibition, % at 7.5 µM (by protocol); AID 2098; 300,000 tested, 0.77% active; NIH3T3-HGL HSE-luciferase, MG132-induced, luminescence 8 h; active compounds read low;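 active = more than half of replicate wells show activity change below -50%, luminescence cut by over half; inconclusive = some wells, but at most half, below -50%; inactive = no replicate well below -50%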;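 note: luciferase reports HSF-1 transcriptional activity via heat shock element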
esBAF inh: blocks esBAF chromatin remodeling in mouse ES cells; Bmi1-luciferase knock-in reporter, 24 h; 100% = twice the neutral-well signal; reporter increase, % at 12.5 µM; 350,000 tested, 2% active; AID 602393; in the data active = activation above about 40%; inconclusive = no clear call, values can overlap the other calls;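 note: a rise in the Bmi1 reporter signal indicates esBAF inhibition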
Wnt bcat act: Wnt/beta-catenin pathway activation; activation, % at 9.35 µM; Wnt/beta-catenin reporter cell assay, activator, plate reader; 300,000 tested, 1.2% active; AID 743398; in the data active = activation above about 30%, passing the limit was not always enough; inconclusive = no clear call, values can overlap the other calls
Hits are given with their value; . = inactive; ? = inconclusive; / = no result shown. Most compounds without a hit are left out; they make up all but 3.8% or so of the library.

SMILES | MITF act | HSF-1 act | HSF1 inh | esBAF inh | Wnt bcat act
N/C(=N\OC(=O)c1ccccc1Cl)c1cccc([N+](=O)[O-])c1 | / | . | . | . | .
Cc1ccc(NC(=O)CCN2CCCCC2)cc1 | / | . | -63 | . | .
CCCOc1ccc(-c2csc(N)n2)cc1[N+](=O)[O-] | 99 | . | . | / | .
C[C@@H]1CN([C@@H](C)CO)C(=O)c2cc(NC(=O)Nc3ccc(F)cc3)ccc2O[C@H]1CN(C)Cc1ccc(C(F)(F)F)cc1 | / | / | / | . | /
Cc1ccc(-c2nc(C=Nc3ccccc3)c(O)o2)cc1 | . | . | . | / | .
O=C(C[C@@H]1C[C@H]2c3cc(NC(=O)CC4CC4)ccc3O[C@H]2[C@H](CO)O1)NCc1ccc(Cl)cc1 | / | / | / | . | /
O=C1CC(c2ccccc2)n2nc(NC(=O)c3ccccc3)nc2N1 (stereo not given) | / | 63.8 | . | . | /
c1ccc(OCc2nc3ccccc3s2)cc1 | / | . | . | . | /
CCc1sc(C(=O)Nc2cccnc2)cc1Br | . | . | . | 50 | .
O=C(NNC(=O)c1cccc(-n2cccc2)c1)c1ccccc1 | . | / | / | ? | .
CC(C)CC#Cc1cnc2c(c1)C(=O)N([C@H](C)CO)C[C@@H](C)[C@@H](CN(C)C(=O)c1ccc3c(c1)OCO3)O2 | / | / | / | . | /
N#Cc1ccc(C(=O)NC2CCCCCCC2)cc1 | 107 | . | . | 53 | .
O=[N+]([O-])c1ccccc1NCCNS(=O)(=O)c1ccc(Cl)cc1 | . | . | . | / | /
Cc1[nH][nH]c(=O)c1C=NCc1cccs1 | . | 69 | . | . | .
C/C(=N\Nc1ccc(C(=O)O)cc1)c1ccc2c(c1)Nc1ccccc1S2 | 124.5 | . | . | 51.7 | .
Cc1[nH][nH]c(=O)c1C=NCc1cccnc1 | . | . | . | . | .
O=C(C[C@@H]1CC[C@H]2[C@@H](COC[C@@H](O)CN2Cc2ccc3c(c2)OCO3)O1)N1CCOCC1 | / | / | / | . | /
O=C(Nc1ccc2c(c1)[C@H]1C[C@@H](CC(=O)N3CCCCC3)O[C@@H](CO)[C@H]1O2)NC1CCCC1 | / | / | / | . | /
O=C(N/N=C/c1ccc(OC(=O)c2cccs2)cc1)c1ccccn1 | 99 | . | . | / | .
O=C1OC(/C=C/c2ccccc2)=NC/1=C/C=C/c1ccccc1 | . | 112 | . | / | .
CS(=O)(=O)n1c2ccccc2c(=O)n1-c1ccccc1CCl | / | / | / | 56 | .
Cc1ccc(-c2cc(-c3ccccc3[N+](=O)[O-])[nH]n2)c(O)c1 | . | . | . | 70 | .
Cc1ccc(-c2cc(-c3ccc(C)cc3O)[nH]n2)cc1 | ? | 71 | . | . | .
COc1ccc(CNC(=O)C2CC(c3cccc([N+](=O)[O-])c3)=NO2)cc1 (stereo not given) | . | . | . | 54 | .
O=C(Nc1ccc2c(c1)CCC2)c1ccc(F)cc1 | . | . | . | . | .
SMILES | MITF act | HSF-1 act | HSF1 inh | esBAF inh | Wnt bcat act
O=C(CN1CCOCC1)NCC[C@H]1CC[C@H](NC(=O)c2ccc3c(c2)OCO3)[C@H](CO)O1 | / | / | / | . | /
CC(C)(C)c1cnnn1-c1ccc(NC(=O)c2ccc3c(c2)OCO3)cc1 | . | . | . | 44.0 | /
O=C(Nc1ccc2c(c1)OCCO2)c1oc2ccccc2c1NC(=O)C1CC1 | . | . | . | / | .
C[C@@H]1CN([C@@H](C)CO)C(=O)c2cc(C3=CCCC3)cnc2O[C@@H]1CN(C)C(=O)c1ccccn1 | / | / | / | . | /
CCCNC(=O)C[C@H]1CC[C@H]2[C@@H](COc3ccc(NC(=O)Cc4ccccc4)cc3C(=O)N2C)O1 | / | / | / | . | /
CCCNC(=O)[C@@H]1[C@@H](CO)[C@@H]2Cn3c(ccc(C4=CCCC4)c3=O)[C@H]1N2C(=O)CC1CC1 | / | / | / | . | /
O=C(Nc1nc(-c2cccs2)cs1)C1=COCCO1 | . | . | . | / | .
COc1cccc(NC(=O)Nc2ccc3c(c2)C(=O)N(C)[C@H]2CC[C@H](CC(=O)O)O[C@@H]2CO3)c1 | / | / | / | . | /
CCCCOc1ccc(-c2cn3ccccc3n2)cc1[N+](=O)[O-] | . | 63 | . | / | /
C/C(=N\Nc1nncc2ccccc12)c1ccc(C(C)(C)C)cc1 | / | . | . | 49 | /
C#CCSc1nnc(-c2ccc(OC)cc2)o1 | . | 66 | . | 43 | 38
Cc1ccnc(N/C=C/C(=O)c2ccc(Br)cc2)c1 | . | ? | . | . | 39
CCc1cc2c(SCC#N)ncnc2s1 | . | 80 | . | / | .
O=C(C[C@@H]1C[C@H]2c3cc(NC(=O)C4CCC4)ccc3O[C@H]2[C@H](CO)O1)NCc1ccc(-c2ccccc2)cc1 | / | / | / | . | /
COc1ccc(OC)c(NC(=O)CNC(c2ccccc2)c2ccccc2)c1 | / | 62.2 | . | . | .
Cc1cc(C(=O)Nc2cccc(-c3ccc(N4CCOCC4)nn3)c2)ccc1[N+](=O)[O-] | . | . | . | / | .
O=C(NCC1CC1)[C@@H]1[C@@H](CO)[C@@H]2Cn3c(ccc(-c4cccc(F)c4)c3=O)[C@@H]2N1CC1CC1 | / | / | / | . | /
O=C(N[C@@H]1CC[C@H](CCn2cc(C3(O)CCCC3)nn2)O[C@@H]1CO)C1CC1 | / | / | / | . | /
CCc1cc(=O)oc2c(CNCc3ccccc3F)c(O)c(Cl)cc12 | . | 64 | . | . | .
CN1C(=O)c2cc(NC(=O)c3cscn3)ccc2OC[C@H]2O[C@H](CC(=O)N3CCCCC3)CC[C@H]21 | / | / | / | . | /
COc1ccc(CCNc2oc(COc3ccc(Br)cc3)nc2C#N)cc1OC | . | 55.8 | . | . | .
COc1cccc(NC(=O)CSc2c3c(nc4ccccc24)CCCC3)c1 | . | 62 | . | / | /
Cc1cccc(N2C(=O)CSC2c2cccnc2)c1 (stereo not given) | . | . | . | . | .
O=C(c1ccc2c(Cl)c3c(nc2c1)CCCC3)N1CCN(c2ccc(F)cc2)CC1 | . | 72 | . | . | .
C[C@H](O)C#Cc1ccc2c(c1)O[C@H](CN(C)C(=O)CN(C)C)[C@H](C)CN([C@@H](C)CO)S2(=O)=O | / | / | / | . | /
SMILES | MITF act | HSF-1 act | HSF1 inh | esBAF inh | Wnt bcat act
CCN1CCN(c2ccc(NC(=O)c3ccc([N+](=O)[O-])o3)cc2Cl)CC1 | . | . | . | / | .
C/C(=N\N=C(c1ccccc1)c1ccccc1)c1cccs1 | . | . | . | . | /
Cc1sc(NC(=O)c2ccco2)c(CN2CCN(c3ccc(F)cc3)CC2)c1C | / | 87 | . | . | .
COc1ccc(NC(=O)Nc2ccc3c(c2)CC(=O)N([C@@H](C)CO)C[C@@H](C)[C@H](CN(C)S(=O)(=O)c2ccc(F)cc2)O3)cc1 | / | / | / | . | /
O=C(c1ccc(-c2ccc(Cl)cc2Cl)o1)N1CCOCC1 | 147 | 60 | . | 56 | 54
COc1ccc(CNC(=O)C[C@H]2C[C@H]3c4cc(NS(=O)(=O)c5ccc(F)cc5)ccc4O[C@H]3[C@@H](CO)O2)cc1 | / | / | / | . | /
